From PubChem BioAssay (NCI)
The panel holds about 83,000 compounds, 20% with a hit somewhere; the sample as a whole holds those more often.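 Assay: single dose, 48 h. Readout: percent growth (0 = no net growth; negative = cell death). Active: <10.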 Values without a mark were called inactive. The source made the active and inactive calls.

What was measured:
Assay in all cases: NCI-60 one-dose screen, 48 h (100 = growth as untreated, 0 = no growth, -100 = all killed)
SR leukemia = details: 10 µM unless noted
RPMI-8226 leukemia = details: 10 µM unless noted
OVCAR-8 ovarian = details: 10 µM unless noted
OVCAR-5 ovarian = details: 10 µM unless noted
OVCAR-4 ovarian = details: 10 µM unless noted
SK-OV-3 ovarian = details: 10 µM unless noted
IGROV1 ovarian = details: 10 µM unless noted
OVCAR-3 ovarian = details: 10 µM unless noted
HS 578T breast = details: 10 µM
NCI/ADR-RES ovarian = details: 10 µM unless noted

`CO[C@H](C(=O)N[C@@H](CCCCNC(=O)OCc1ccccc1)C(=O)OC(C)(C)C)[C@@H]1Cc2cc3cc(OC4CC(OC5CC(O)C(O)C(C)O5)C(O)C(C)O4)c(C)c(O)c3c(O)c2C(=O)[C@H]1OC1CC(OC2CC(OC3CC(C)(O)C(O)C(C)O3)C(O)C(C)O2)C(O)C(C)O1` (stereo not given in full) was tested, and the growth (SR leukemia) was 7.17% (active), the growth (RPMI-8226 leukemia) was -5.01% (active) and the growth (OVCAR-8 ovarian) was 12.9%. The growth (OVCAR-5 ovarian) was -77.9% (active), the growth (OVCAR-4 ovarian) was 43.1% and the growth (SK-OV-3 ovarian) was -52.7% (active). The growth (IGROV1 ovarian) was 22.2%, the growth (OVCAR-3 ovarian) was 24.8% and the growth (HS 578T breast) was -16.4% (active). For the same compound, the growth (NCI/ADR-RES ovarian) was 73.2%.
`CNC(=O)c1cc(Oc2cccc3nc(Nc4ccc(Cl)c(F)c4)ccc23)ccn1` gave a growth (SR leukemia) of 62.2%, a growth (RPMI-8226 leukemia) of 99.5% and a growth (OVCAR-8 ovarian) of 48.9%. The growth (OVCAR-5 ovarian) was 79.7%, the growth (OVCAR-4 ovarian) was 8.11% (active) and the growth (SK-OV-3 ovarian) was 41.4%. The growth (IGROV1 ovarian) was 79.3%, the growth (OVCAR-3 ovarian) was 52.2% and the growth (HS 578T breast) was 37.5%. For the same compound, the growth (NCI/ADR-RES ovarian) was 49.5%.
With `Nc1c(C(=O)c2ccccc2)sc2nc(-c3cccs3)cc(-c3cccs3)c12` the growth (SR leukemia) was 24.4%, the growth (RPMI-8226 leukemia) was 57.7% and the growth (OVCAR-8 ovarian) was 54.8%. The growth (OVCAR-5 ovarian) was 84.5%, the growth (OVCAR-4 ovarian) was 62.6% and the growth (SK-OV-3 ovarian) was 46%. For the same compound, the growth (IGROV1 ovarian) was 66.3%, the growth (OVCAR-3 ovarian) was 11.9% and the growth (HS 578T breast) was 53.4%. For the same compound, the growth (NCI/ADR-RES ovarian) was 24.4%.
Work on `CCCCCc1ccc(C)cc1OC(=O)CCl` yielded a growth (SR leukemia) of 109%, a growth (RPMI-8226 leukemia) of 98.5% and a growth (OVCAR-8 ovarian) of 89.1%. The growth (OVCAR-5 ovarian) was 101%, the growth (OVCAR-4 ovarian) was 109% and the growth (SK-OV-3 ovarian) was 107%. For the same compound, the growth (IGROV1 ovarian) was 103%, the growth (OVCAR-3 ovarian) was 122% and the growth (HS 578T breast) was 116%. For the same compound, the growth (NCI/ADR-RES ovarian) was 111%.
For `O=[N+]([O-])c1cc(Br)cc2c1[nH]c1ccc(Br)cc12`, the growth (SR leukemia) was 77.2%, the growth (RPMI-8226 leukemia) was 78.2% and the growth (OVCAR-8 ovarian) was 57.7%. The growth (OVCAR-5 ovarian) was 80.4%, the growth (OVCAR-4 ovarian) was -26.5% (active) and the growth (SK-OV-3 ovarian) was 34.5%. It also gave a growth (IGROV1 ovarian) of 36.6%, a growth (OVCAR-3 ovarian) of 43.3% and a growth (HS 578T breast) of 65.4%. It also gave a growth (NCI/ADR-RES ovarian) of 70.4%.
In the case of `CN1CCN(c2nc(NCCNc3ccnc4cc(Cl)ccc34)c3ccccc3n2)CC1`, the growth (SR leukemia) is reported as -23.4% (active), the growth (RPMI-8226 leukemia) is reported as 3.82% (active) and the growth (OVCAR-8 ovarian) is reported as 12.4%. For the same compound, the growth (OVCAR-5 ovarian) was 59.9%, the growth (OVCAR-4 ovarian) was -0.851% (active) and the growth (SK-OV-3 ovarian) was 44.6%. It also gave a growth (IGROV1 ovarian) of 30.2%, a growth (OVCAR-3 ovarian) of 17.4% and a growth (HS 578T breast) of 28.2%. The growth (NCI/ADR-RES ovarian) was 85.5%.
With `O=C(Cc1ccccc1)Nc1nnc(NC2CCN(c3nnc(NC(=O)Cc4ccccc4)s3)CC2)s1` the growth (SR leukemia) was 84.9%, the growth (RPMI-8226 leukemia) was 58.9% and the growth (OVCAR-8 ovarian) was 95.2%. For the same compound, the growth (OVCAR-5 ovarian) was 94.3%, the growth (OVCAR-4 ovarian) was 98.8% and the growth (SK-OV-3 ovarian) was 84%. The growth (IGROV1 ovarian) was 84.8%, the growth (OVCAR-3 ovarian) was 94.4% and the growth (HS 578T breast) was 78.6%. The growth (NCI/ADR-RES ovarian) was 98.4%.
For `Cc1cc(N2CCOCC2)nc(N(CCNc2ccnc3cc(Cl)ccc23)Cc2cccs2)n1`, the growth (SR leukemia) was -13% (active), the growth (RPMI-8226 leukemia) was -11.9% (active) and the growth (OVCAR-8 ovarian) was 8.53% (active). For the same compound, the growth (OVCAR-5 ovarian) was 83.2%, the growth (OVCAR-4 ovarian) was 14.2% and the growth (SK-OV-3 ovarian) was 61.5%. For the same compound, the growth (IGROV1 ovarian) was 35.1%, the growth (OVCAR-3 ovarian) was -73.9% (active) and the growth (HS 578T breast) was 5.37% (active). The growth (NCI/ADR-RES ovarian) was 34.1%.
With `Clc1ccc2c(NCCCNCc3ccc4c(c3)OCO4)ccnc2c1` the growth (SR leukemia) was -22.9% (active), the growth (RPMI-8226 leukemia) was 22% and the growth (OVCAR-8 ovarian) was 30.7%. The growth (OVCAR-5 ovarian) was 85.8%, the growth (OVCAR-4 ovarian) was 59.1% and the growth (SK-OV-3 ovarian) was 71.2%. For the same compound, the growth (IGROV1 ovarian) was 57.3%, the growth (OVCAR-3 ovarian) was 63.7% and the growth (HS 578T breast) was 78.9%. For the same compound, the growth (NCI/ADR-RES ovarian) was 74.3%.
In the case of `Clc1ccc2c(NCCNc3nc(N4CCCC4)nc4ccccc34)ccnc2c1`, the growth (SR leukemia) is reported as -22.6% (active), the growth (RPMI-8226 leukemia) is reported as -18.2% (active) and the growth (OVCAR-8 ovarian) is reported as 3.61% (active). The growth (OVCAR-5 ovarian) was 23.6%, the growth (OVCAR-4 ovarian) was -7.19% (active) and the growth (SK-OV-3 ovarian) was -63.3% (active). The growth (IGROV1 ovarian) was 3.56% (active), the growth (OVCAR-3 ovarian) was -65.8% (active) and the growth (HS 578T breast) was 19.9%. For the same compound, the growth (NCI/ADR-RES ovarian) was 60.2%.
`CC(C)(C)OC(=O)N1CCC(O)[C@@H](O[Si](c2ccccc2)(c2ccccc2)C(C)(C)C)[C@H]1/C=C/c1ccccc1` (stereo not given in full) showed a growth (SR leukemia) of 32.6%, a growth (RPMI-8226 leukemia) of 25.2% and a growth (OVCAR-8 ovarian) of 59.5%. For the same compound, the growth (OVCAR-5 ovarian) was 71.5%, the growth (OVCAR-4 ovarian) was 21.3% and the growth (SK-OV-3 ovarian) was 56.3%. For the same compound, the growth (IGROV1 ovarian) was 60.6%, the growth (OVCAR-3 ovarian) was 43.6% and the growth (HS 578T breast) was 55.8%. It also gave a growth (NCI/ADR-RES ovarian) of 69.3%.
In the case of `COc1ccc(CCCc2c3[n+](cc4c(OC)c(OC)ccc24)CCc2cc4c(cc2-3)OCO4)cc1`, the growth (SR leukemia) is reported as 37.6%, the growth (RPMI-8226 leukemia) is reported as 20.5% and the growth (OVCAR-8 ovarian) is reported as 48.1%. The growth (OVCAR-5 ovarian) was 86.6%, the growth (OVCAR-4 ovarian) was 54.5% and the growth (SK-OV-3 ovarian) was 77.5%. For the same compound, the growth (IGROV1 ovarian) was 53.9%, the growth (OVCAR-3 ovarian) was 30% and the growth (HS 578T breast) was 97.2%. For the same compound, the growth (NCI/ADR-RES ovarian) was 93.7%.
For `COC(=O)[C@H](C)NC(=O)[C@@H](OC)[C@@H]1Cc2cc3cc(OC4CC(OC5CC(O)C(O)C(C)O5)C(O)C(C)O4)c(C)c(O)c3c(O)c2C(=O)[C@H]1OC1CC(OC2CC(OC3CC(C)(O)C(O)C(C)O3)C(O)C(C)O2)C(O)C(C)O1` (stereo not given in full), the growth (SR leukemia) was 7.81% (active), the growth (RPMI-8226 leukemia) was -5.91% (active) and the growth (OVCAR-8 ovarian) was 9.19% (active). The growth (OVCAR-5 ovarian) was 13.5%, the growth (OVCAR-4 ovarian) was 0.165% (active) and the growth (SK-OV-3 ovarian) was 22.6%. The growth (IGROV1 ovarian) was 22.8%, the growth (OVCAR-3 ovarian) was 5.02% (active) and the growth (HS 578T breast) was -7.37% (active). It also gave a growth (NCI/ADR-RES ovarian) of 75.4%.
`O=C1CCC(=O)CC1` was tested, and the growth (SR leukemia) was 97.4%, the growth (RPMI-8226 leukemia) was 110% and the growth (OVCAR-8 ovarian) was 101%. The growth (OVCAR-5 ovarian) was 92.3%, the growth (OVCAR-4 ovarian) was 113% and the growth (SK-OV-3 ovarian) was 112%. For the same compound, the growth (IGROV1 ovarian) was 96.3%, the growth (OVCAR-3 ovarian) was 117% and the growth (HS 578T breast) was 103%. It also gave a growth (NCI/ADR-RES ovarian) of 104%.
`COc1c(C(NC(=O)c2ccccc2)c2sccc2C)cc(Cl)c2cccnc12` (stereo not given) showed a growth (SR leukemia) of 90%, a growth (RPMI-8226 leukemia) of 89.1% and a growth (OVCAR-8 ovarian) of 96.8%. The growth (OVCAR-5 ovarian) was 96.6%, the growth (OVCAR-4 ovarian) was 112% and the growth (SK-OV-3 ovarian) was 89.3%. It also gave a growth (IGROV1 ovarian) of 106%, a growth (OVCAR-3 ovarian) of 117% and a growth (HS 578T breast) of 98.6%. For the same compound, the growth (NCI/ADR-RES ovarian) was 98.2%.
With `COc1ccc(OC)c(NC2=C(SCCc3ccccc3)C(=O)c3ccccc3C2=O)c1` the growth (SR leukemia) was 70.7%, the growth (RPMI-8226 leukemia) was 74% and the growth (OVCAR-8 ovarian) was 94.5%. For the same compound, the growth (OVCAR-5 ovarian) was 99.3%, the growth (OVCAR-4 ovarian) was 58.4% and the growth (SK-OV-3 ovarian) was 88.5%. The growth (IGROV1 ovarian) was 75.7%, the growth (OVCAR-3 ovarian) was 83.4% and the growth (HS 578T breast) was 70.8%. The growth (NCI/ADR-RES ovarian) was 76.5%.
In the case of `C[N+](C)(CCOC(c1ccccc1)c1ccccc1)CC(=O)OCc1ccccc1`, the growth (SR leukemia) is reported as 115%, the growth (RPMI-8226 leukemia) is reported as 111% and the growth (OVCAR-8 ovarian) is reported as 106%. For the same compound, the growth (OVCAR-5 ovarian) was 103%, the growth (OVCAR-4 ovarian) was 93.5% and the growth (SK-OV-3 ovarian) was 106%. For the same compound, the growth (IGROV1 ovarian) was 106%, the growth (OVCAR-3 ovarian) was 103% and the growth (HS 578T breast) was 108%. The growth (NCI/ADR-RES ovarian) was 105%.
Work on `Cc1ccccc1Nc1nc2nonc2nc1Nc1cccc(C)c1C` yielded a growth (SR leukemia) of 66.8%, a growth (RPMI-8226 leukemia) of 24.4% and a growth (OVCAR-8 ovarian) of 54.3%. For the same compound, the growth (OVCAR-5 ovarian) was 98.9%, the growth (OVCAR-4 ovarian) was 30.3% and the growth (SK-OV-3 ovarian) was 56.6%. For the same compound, the growth (IGROV1 ovarian) was 74%, the growth (OVCAR-3 ovarian) was 35.8% and the growth (HS 578T breast) was 72.6%. For the same compound, the growth (NCI/ADR-RES ovarian) was 56.5%.
